# Screening data as filed in PubChem.
# An excerpt weighted towards active compounds, which were near 4% of everything screened.
# esBAF inh = Bmi1 luciferase reporter increase in mESCs, primary screen, esBAF inhibitor project, mouse ES cells, Bmi1 luciferase knock-in, single point; 24 h; 100% = twice the neutral-well signal; reporter increase, % at 12.5 µM; 2% of 350,000 active; in the data active = activation above about 40%; inconclusive = no clear call, values can overlap the other calls;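 note: 0% = median of the plate's neutral control wells and 100% = double that signal; a rise in the Bmi1 reporter signal indicates esBAF inhibition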
# MITF act = activators of MITF-driven TRPM1 promoter reporter, primary screen, cell-based, SK-MEL-5, luciferase, single point; activation, % at 12.5 µM; SK-MEL-5 TRPM1-promoter luciferase, 24 h; % of positive control, neutral wells = 0; 0.75% of 300,000 active;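 active = mean activation of at least 80% with every replicate also reaching 80%; inconclusive = mean reaches 80% but some replicate falls short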;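 note: 0% = neutral control wells and 100% = parthenolide positive control wells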
# MITF TRPM1 inh = inhibitors of MITF-dependent TRPM1 promoter reporter, primary screen, cell-based, SK-MEL-5, single point, luciferase; SK-MEL-5 TRPM1 promoter luciferase, 24 h; inhibition, % at 12.5 µM; 0.83% of 330,000 active; AID 488899, 2010;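 active = mean inhibition across replicates of 60% or more, whatever share of single replicates reaches that level; inconclusive = some that reach 60%, reason not given; inactive = mean inhibition across replicates below 60%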
# Statin myotox sup = suppressors of statin myotoxicity in C2C12 myotubes, primary screen, cell-based, single point, plate reader; C2C12 myotubes + simvastatin, ATP luminescence, 48 h; scaled: DMSO 0, geranylgeraniol control 100; rescue of ATP level, % at 7.49 µM; 0.78% of 330,000 active; AID 602340, 2012;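 active = mean ATP rescue above about 67%, or every replicate alone reaching that limit, limit read from the data, passing the limit was not always enough; inconclusive = no clear call, values can overlap the other calls; inactive = mean under the limit and some replicate under it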;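 note: myotubes were challenged with 10 µM simvastatin during compound exposure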
# Wnt bcat act = Wnt/beta-catenin pathway activators, primary screen, cell-based, plate reader, single point; Wnt/beta-catenin reporter cell assay, activator; activation, % at 9.35 µM; 1.2% of 300,000 active; in the data active = activation above about 30%, passing the limit was not always enough; inconclusive = no clear call, values can overlap the other calls;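 note: 0% = neutral control wells and 100% = positive control wells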
# EBV LMP1 NFkB = EBV LMP1-driven NF-kappaB luciferase reporter inhibitors, primary screen, cell-based, luminescence, single point; AID 504558, 2011; LMP1-induced NF-kappaB luciferase reporter cells; inhibition, % at 12.5 µM; 0.69% of 350,000 active; in the data active = inhibition above about 41%; inconclusive = no clear call, values can overlap the other calls;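 note: 0% = neutral control wells and 100% = reference inhibitor control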
# * hit, by the source's call; ? = inconclusive; / = not tested or not shown.
SMILES,esBAF inh,MITF act,MITF TRPM1 inh,Statin myotox sup,Wnt bcat act,EBV LMP1 NFkB
CCCCOc1ccc(C(=O)N=c2sccn2C)cc1OC,57*,?,-90,-5,37*,-18
COc1ccc(C(CC(=O)c2ccc(C)cc2)Sc2ccccc2N)cc1 (configuration not stated),60*,/,/,23,47*,-50
CC(C(=O)O/N=C(\N)c1ccccn1)c1ccc([N+](=O)[O-])cc1 (configuration not stated),/,2,-2,/,0,-1
CCNC(=O)C[C@@H]1CC[C@@H]2[C@H](COC[C@@H](O)CN2C(=O)C2CCOCC2)O1,8,/,/,22,/,/
O=C(CSc1ccccn1)Nc1ccc(NC(=O)CSc2ccccn2)cc1,/,-8,10,/,/,-3
COC(=O)c1cccc(S(=O)(=O)N2CCC(C)CC2)c1,12,-5,8,-1,0,-2
Cc1ccc(-c2nc3ccc(Cl)cn3c2Cc2cccc(Cl)c2)cc1,50*,/,/,-3,46*,/
COC(=O)C1=C(C)Nc2[nH]c(=S)[nH]c(=O)c2C1c1ccc(O)cc1 (configuration not stated),-7,11,-8,3,1,-4
CCN1C(=O)NC2=C(C(=O)c3ccccc32)C1c1ccccc1F (configuration not stated),-2,1,-4,120*,6,12
COCCNC(=O)CSc1nc2cc(OC)c(OC)cc2c(=O)n1Cc1ccc(OC)cc1,6,-2,0,26,-2,1
CCC(O)(CCN1CCCCC1)c1ccccc1 (configuration not stated),1,-2,4,-4,-1,-1
CCCCn1c(N)c(N(CC)C(=O)c2ccc(Cl)c([N+](=O)[O-])c2)c(=O)[nH]c1=O,0,/,/,9,17,4
COc1ccc(Cn2c(O)c(C=Nc3ccccc3C(=O)O)c3ccccc3c2=O)cc1,/,-12,16,/,10,44*
COc1ccc(-c2nnn(Cc3ccccc3F)n2)cc1,64*,108*,-103,2,/,-39
O=S(=O)(N/N=C\c1ccc(-c2ccccc2Cl)o1)c1ccccc1,-9,-12,10,118*,/,1
C=CCn1c(=O)c(C(=O)Nc2ccccc2C)c(O)c2ccccc21,61*,44,-46,-8,6,-35
CCOC(=O)CNC(=O)COc1ccc(Cl)cc1Br,11,12,-10,-1,/,0
C[C@H](CO)N1C[C@H](C)[C@@H](CN(C)S(=O)(=O)c2ccccc2)Oc2c(NC(=O)C3CC3)cccc2C1=O,2,4,-2,-13,13,-16
O=C1C2C3C=CC(C4CC34)C2C(=O)N1/N=C/c1ccc([N+](=O)[O-])o1 (configuration not stated),/,-74,75*,/,-1,-94
O=C(NN=Cc1ccc2c(c1)OCO2)NN=Cc1ccc2c(c1)OCO2,/,30,-28,-7,2,-4
O=S(=O)(Nc1cccc(-c2cn3c(n2)SCC3)c1)c1cccs1,/,0,1,/,-3,-2
O=C(O)/C=C/c1ccc([N+](=O)[O-])o1,/,-6,6,/,0,-4
CC(C)N1C/C(=C/c2cccnc2)C(=O)/C(=C/c2cccnc2)C1,/,-90,90*,/,5,?
C[C@@H]1CN([C@@H](C)CO)C(=O)Cc2cc(NC(=O)Cc3cn(C)c4ccccc34)ccc2O[C@H]1CN(C)Cc1ccc(Cl)c(Cl)c1,0,/,/,72*,/,/
C=CCN(c1ccc(C(=O)Nc2ccc3c(c2)n(C)c(=O)n3C)cc1)S(C)(=O)=O,1,-10,12,-3,-1,80*
Nc1nonc1-n1nnc(C(=O)N/N=C/c2cccc(Cl)c2)c1-c1cccs1,3,3,-8,72*,-1,-1
O=C(C[C@@H]1CC[C@H]2[C@@H](COC[C@H](O)CN2S(=O)(=O)c2ccccc2Cl)O1)NCc1ccccc1Cl,3,/,/,6,/,/
C[C@H](CO)N1C[C@H](C)[C@@H](CN(C)S(=O)(=O)c2cccs2)Oc2ccc(NC(=O)CCN3CCOCC3)cc2C1=O,-1,/,/,-12,/,/
Cc1ccc(-c2nn(-c3ccccc3)cc2/C=N/NC(=O)c2ccc(Br)o2)cc1,64*,56,-52,-18,/,-7
Cc1cc(-c2ccc3c(c2)COc2c4ccccc4nn2-3)on1,6,64,-68,-19,45*,-14
